# Measured values: the supplement of paper PMC5919970
# In all, about 2,000 compounds were measured (“fractional viability relative to vehicle”: median about 0.91, lowest 2% from about 0.045 on). The entries come from a sample that favours the lowest values as a whole.
# Test system: TYKNU
# Assay: fractional viability relative to vehicle; TYKNU is a high-grade serous ovarian cancer line; higher = less growth inhibition
# Settings: 72 h
# Outline: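 TYKNU control cells or lentiCRISPRv2 knockout derivatives were plated at 500 cells per well in duplicate into drug-stamped 384-well plates holding a ~2100-compound library at 2 or 10 μM. Culture was in RPMI 1640 with 10% FBS at 37 °C in 5% CO2, with 72 h of drug treatment. Viability was measured by Cell Titer Glo luminescence, and the averaged duplicate treatment wells were normalised to duplicate control wells at the same plate position.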
# [1] = 2uM, genotype: DNM1L knockout (sgDNM1L #1)
# [2] = 2uM, genotype: sgCTRLA1 (non-targeting control)
# [3] = 10uM, genotype: DNM1L knockout (sgDNM1L #1)
# [4] = 10uM, genotype: sgCTRLA1 (non-targeting control)
SMILES,fractional viability [1],fractional viability [2],fractional viability [3],fractional viability [4]
CC(C)Oc1ccc(C(=O)N[C@H](CNC(=O)CN(C)C)Cc2ccc(-c3cn4cccc([C@H](C)O)c4n3)cc2)cc1Cl,0.413,0.508,0.29,0.438
Clc1cccc(-c2nnnn2Cc2cccnc2)c1Cl,0.755,0.927,0.755,0.73
CS(=O)(=O)Nc1ccc([N+](=O)[O-])cc1Oc1ccccc1 [Nimesulide],0.973,1.1,0.922,1.01
O=[N+]([O-])c1ccc2c(c1)S(=O)(=O)C=C2 [Stattic],0.0799,0.101,0.0327,0.0222
O=C(O)c1cc(=O)[nH]c(=O)[nH]1 [Orotic acid (6-Carboxyuracil)],0.916,1.04,1.02,1.12
COc1ccc([C@]2(C#N)CC[C@@H](C(=O)O)CC2)cc1OC1CCCC1 [Cilomilast],0.977,1.1,0.843,1.15
CCc1c(Cl)c(O)c(Cl)c(O)c1C(=O)O[C@H]1[C@H](O)[C@H](OC)[C@H](OC/C2=C\C=C\C[C@H](O)/C(C)=C/[C@H](CC)[C@@H](O[C@@H]3OC(C)(C)[C@@H](OC(=O)C(C)C)[C@H](O)[C@@H]3O)/C(C)=C/C(C)=C/C[C@@H]([C@@H](C)O)OC2=O)O[C@@H]1C [Fidaxomicin],0.741,0.893,0.494,0.0966
C[C@H]1O[C@@H](O[C@H]2[C@@H](O)C[C@H](O[C@H]3[C@@H](O)C[C@H](O[C@H]4CC[C@@]5(C)[C@H](CC[C@@H]6[C@@H]5C[C@@H](O)[C@]5(C)[C@@H](C7=CC(=O)OC7)CC[C@]65O)C4)O[C@@H]3C)O[C@@H]2C)C[C@H](O)[C@@H]1O [Digoxin],0.0546,0.0452,0.032,0.0309
CCS(=O)(=O)N1CCC([C@@H](C)n2c(C)c(C(=O)NCc3c(OC)cc(C)[nH]c3=O)c3ccccc32)CC1,0.746,0.93,0.908,0.836
NC(=O)NO [Hydroxyurea],0.92,1.14,0.948,1.16
CC(C)c1cnn2c(NCc3ccccc3)cc(NCCCCCCN)nc12,1.09,1.13,0.83,0.972
O=C(O)CCNC(=O)c1ccccc1 [Betamipron],0.922,1.11,0.923,0.986
CN(NC(=O)CC(=O)NN(C)C(=S)c1ccccc1)C(=S)c1ccccc1 [Elesclomol (STA-4783)],0.0609,0.0221,0.0751,0.0222
O=C(O)c1ccccc1 [Benzoic Acid],0.793,0.98,0.581,0.958
O=CN1CC/C(=C/c2ccc3c(c2)OCO3)C1=O,0.723,0.973,0.78,0.692
OC[C@H]1O[C@@H](OCCc2ccc(O)cc2)[C@H](O)[C@@H](O)[C@@H]1O [Salidroside],0.968,1.14,0.842,1.07
O=C(c1cc(Cc2n[nH]c(=O)c3ccccc23)ccc1F)N1CCN(C(=O)C2CC2)CC1,0.967,1.06,0.727,1.02
CCN1CCN(Cc2ccc(Nc3ncc(F)c(-c4cc(F)c5nc(C)n(C(C)C)c5c4)n3)nc2)CC1,0.289,0.473,0.0303,0.0236
C[N+](C)(C)C[C@H](O)CC(=O)[O-] [L-carnitine],1.12,1.14,0.8,1.07
Cc1nnc(C(=O)NC(C)(C)c2nc(C(=O)NCc3ccc(F)cc3)c(O)c(=O)n2C)o1 [Raltegravir (MK-0518)],0.979,1.07,0.879,1.06
CN(C)C(=S)NN=C(c1ccccn1)c1ccccn1,0.177,0.132,0.255,0.107
O=C(Nc1cccc(Cl)c1)c1ccccn1,1.06,1.05,0.971,1.12
Clc1ccc(NN=C(c2ccccc2)c2ccccn2)nc1,0.116,0.0468,0.0355,0.0108
CCC[S+]([O-])c1ccc2[nH]c(NC(=O)OC)nc2c1 (configuration not stated) [Albendazole Oxide],1.04,0.909,0.505,0.562
CC1(C)CC(=O)c2c(C(F)(F)F)nn(-c3ccc(C(N)=O)c(N[C@H]4CC[C@H](OC(=O)CN)CC4)c3)c2C1,0.976,1.16,0.981,1.09
CC[C@H](NC(=O)[C@H](C)NC)C(=O)N1C[C@@H](O)C[C@H]1Cc1c(-c2[nH]c3cc(F)ccc3c2C[C@@H]2C[C@H](O)CN2C(=O)[C@H](CC)NC(=O)[C@H](C)NC)[nH]c2cc(F)ccc12 [Birinapant],0.772,1.15,0.653,0.949
CS(=O)(=O)N1CCN(Cc2cc3nc(-c4cccc5[nH]ncc45)nc(N4CCOCC4)c3s2)CC1,0.627,0.588,0.272,0.249
Cc1c(CN2CCN(C(=O)[C@H](C)O)CC2)sc2c(N3CCOCC3)nc(-c3cnc(N)nc3)nc12,0.214,0.238,0.175,0.15
